Source: PubChem BioAssay (Tox21)
Inconclusive results are not listed. Calls of active or inactive are those of the source. Unless noted, the call rests on the fitted dose curve; in most records, active means well fitted curve in the direction sought with a large enough effect in the repeat runs; inconclusive means weak or mixed curves; inactive means no such curve, though single readings can be large; an effect the other way counts as inactive or inconclusive.

Assays:
[1] = qHTS assay for small molecule agonists of the p53 signaling pathway (AID 651631; calls by dose curve; further: nearly all actives have a fitted effect of over 15% in size)
Outline: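 HCT-116 cells carrying a beta-lactamase reporter under p53 response elements were dosed with compound for 16 h at 37 °C. LiveBLAzer B/G FRET substrate was then added for 2 h at room temperature, and fluorescence intensity was read to detect pathway agonism.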

[2] = qHTS assay for small molecules that induce genotoxicity in human embryonic kidney cells expressing luciferase-tagged ATAD5 (AID 651632); further: nearly all actives have a fitted effect of over 15% in size
Outline: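 Luminescence read-out: after 16 hr compound exposure at 37C, ATAD5-luciferase HEK293T cells received Amplite, 30 min RT, then CCD imaging. A rise in signal marks genotoxic stress.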

[3] = qHTS assay for small molecule agonists of the p53 signaling pathway - cell viability (AID 651633; calls by dose curve;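 further: p53RE-bla HCT reporter cells with a stable beta-lactamase p53 reporter; series mostly up to about 83 µM; nearly all actives have a fitted effect of over 30% in size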)
Outline: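 p53RE-bla cells, seeded at 4,000 per well and rested 5 h at 37 C/5% CO2, received compounds in DMSO for 16 h at 37 C. CellTiter-Glo was then added, and luminescence was read after 30 min at room temperature to gauge cytotoxicity.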

[4] = qHTS assay for small molecules that induce genotoxicity in human embryonic kidney cells expressing luciferase-tagged ATAD5 - cell viability (AID 651634; calls by dose curve; further: nearly all actives have a fitted effect of over 25% in size)
Outline: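 HEK293T ATAD5-luc cells, 2,000/well; compound 15.5 hr, 37C/5% CO2; CellTiter-Fluor 30 min, 37C; fluorescence read.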

[5] = qHTS assay for small molecule disruptors of the mitochondrial membrane potential - cell viability (AID 720634; calls by dose curve;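 further: human HepG2 liver cancer cells; series mostly up to about 83 µM; nearly all actives have a fitted effect of over 20% in size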)
Outline: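 Luminescence from CellTiter-Glo (ATP content) gave viability in HepG2 cells, read in the same wells as the MMP dye assay after 1 hr compound exposure at 37 C.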

[6] = qHTS assay for small molecule disruptors of the mitochondrial membrane potential (AID 720635)
Outline: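 HepG2 cells (2,000/well) attached overnight at 37C, then took compound for 1 hr at 37C, 5% CO2. Mito-MPS dye was added for 30 min; fluorescence was read at 490/535 nm (monomers) and 540/590 nm (aggregates).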

[7] = biological target: Glucocorticoid receptor (Homo sapiens) (UniProt P04150); assay: qHTS assay to identify small molecule agonists of the glucocorticoid receptor (GR) signaling pathway (AID 720691; active means well fitted activation curve with a large enough effect in the signal ratio in the repeat runs, not every such curve was filed as active; the % refers to the signal ratio)
Outline: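 HeLa GR-bla reporter line; cells pre-incubated 4 h, compound in DMSO 18 h at 37 C; LiveBLAzer B/G FRET substrate 2 h RT; fluorescence intensity read-out.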

[8] = biological target: Glucocorticoid receptor (Homo sapiens) (UniProt P04150); assay: qHTS assay to identify small molecule antagonists of the glucocorticoid receptor (GR) signaling pathway (AID 720692; active means well fitted inhibition curve with a large enough effect in the signal ratio in the repeat runs, not every such curve was filed as active; the % refers to the signal ratio)
Outline: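 Read-out: beta-lactamase FRET substrate fluorescence, 2 h at room temperature, in HeLa cells stably carrying a GRE-driven bla reporter. Compounds were co-incubated with 5 nM dexamethasone agonist (final) for 18 h at 37 C.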

[9] = qHTS assay to identify small molecule antagonists of the glucocorticoid receptor (GR) signaling pathway - cell viability counter screen (AID 720693); further: nearly all actives have a fitted effect of over 55% in size
[10] = qHTS assay for identifying genotoxic compounds that show differential cytotoxicity against isogenic chicken DT40 cell lines with known DNA damage response pathways - wild type cell line (AID 743012); further: nearly all actives have a fitted effect of over 60% in size; further: potency means the concentration at half of the fitted maximal effect
Outline: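 CellTiter-Glo luminescence readout of viability in wild type DT40 cells after 40 h compound exposure at 37 C/5% CO2; 300 cells/well; reagent incubated 30 min at room temperature before reading.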

[11] = qHTS assay for identifying genotoxic compounds that show differential cytotoxicity against isogenic chicken DT40 cell lines with known DNA damage response pathways - Rev3 mutant cell line (AID 743014); further: nearly all actives have a fitted effect of over 55% in size
[12] = qHTS assay for identifying genotoxic compounds that show differential cytotoxicity against isogenic chicken DT40 cell lines with known DNA damage response pathways - Rad54/Ku70 mutant cell line (AID 743015); further: nearly all actives have a fitted effect of over 60% in size
[13] = qHTS assay to identify small molecule antagonists of the androgen receptor (AR) signaling pathway - cell viability counter screen (AID 743033; further: nearly all actives have a fitted effect of over 45% in size)
[14] = biological target: Androgen receptor (Homo sapiens) (UniProt P10275); assay: qHTS assay to identify small molecule antagonists of the androgen receptor (AR) signaling pathway (AID 743035; active means well fitted inhibition curve with a large enough effect in the signal ratio in the repeat runs, not every such curve was filed as active; the % refers to the signal ratio)
Outline: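 AR-bla HEK293 reporter cells; 4 h settle at 37C/5% CO2; compound + R1881 agonist, 16 h at 37C; LiveBLAzer B/G FRET substrate 2 h RT; fluorescence intensity read. qHTS format.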

[15] = biological target: Androgen receptor (Homo sapiens) (UniProt P10275); assay: qHTS assay to identify small molecule agonists of the androgen receptor (AR) signaling pathway using the MDA cell line (AID 743040; further: nearly all actives have a fitted effect of over 20% in size)
Outline: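 Agonist activity is measured as luciferase luminescence in human MDA-kb2 cells whose MMTV reporter responds to both AR and GR. Compounds in DMSO incubate 16 h at 37C, 0% CO2, and ONE-Glo is read after 30 min.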

[16] = qHTS assay to identify small molecule antagonists of the androgen receptor (AR) signaling pathway using the MDA cell line - cell viability counter screen (AID 743041; further: nearly all actives have a fitted effect of over 45% in size)
Outline: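 qHTS viability read-out; MDA-kb2 AR-luc; R1881-stimulated; 16 h exposure at 37C, 0% CO2; CellTiter-Fluor, 30 min; fluorescence intensity.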

[17] = biological target: Androgen receptor (Homo sapiens) (UniProt P10275); assay: qHTS assay to identify small molecule antagonists of the androgen receptor (AR) signaling pathway using the MDA cell line (AID 743042; further: nearly all actives have a fitted effect of over 55% in size)
Outline: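 MDA-kb2 cells (human breast carcinoma, stably carrying an MMTV-luciferase reporter responsive to AR and GR) were plated at 3,000 cells/well and preincubated 5 hr at 37C, then given compound plus R1881 agonist for 16 h. ONE-Glo luminescence was read.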

[18] = biological target: Estrogen receptor (Homo sapiens) (UniProt P03372); assay: qHTS assay to identify small molecule antagonists of the estrogen receptor alpha (ER-alpha) signaling pathway (AID 743069; active means well fitted curve in the direction sought with a large enough effect in the signal ratio in the repeat runs, not every such curve was filed as active; the % refers to the signal ratio)
Outline: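 Screening used a UAS-driven beta-lactamase reporter integrated into HEK293 cells expressing ER-alpha, stimulated with 17beta-estradiol alongside test compounds over 18 hr at 37C; signal came from LiveBLAzer B/G FRET fluorescence.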

[19] = qHTS assay to identify small molecule antagonists of the estrogen receptor alpha (ER-alpha) signaling pathway - cell viability counter screen (AID 743074; calls by dose curve; further: nearly all actives have a fitted effect of over 45% in size)
[20] = biological target: Estrogen receptor (Homo sapiens) (UniProt P03372); assay: qHTS assay to identify small molecule agonists of the estrogen receptor alpha (ER-alpha) signaling pathway (AID 743075; calls by dose curve)
[21] = biological target: Estrogen receptor (Homo sapiens) (UniProt P03372); assay: qHTS assay to identify small molecule agonists of the estrogen receptor alpha (ER-alpha) signaling pathway using the BG1 cell line (AID 743079); further: nearly all actives have a fitted effect of over 20% in size
[22] = qHTS assay to identify small molecule antagonists of the estrogen receptor alpha (ER-alpha) signaling pathway using the BG1 cell line (AID 743080; calls by dose curve;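 further: BG1 cells stimulated with 17beta-estradiol alongside compound; series mostly up to about 70 µM; nearly all actives have a fitted effect of over 25% in size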)
Outline: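 Endogenous full-length ER-alpha in BG1-Luc-4E2 cells drives a stably integrated 4×ERE luciferase gene; compounds were tested against 17beta-estradiol over 21.5 h, with luminescence and multiplexed viability fluorescence recorded.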

[23] = qHTS assay to identify small molecule antagonists of the estrogen receptor alpha (ER-alpha) signaling pathway using the BG1 cell line - cell viability counter screen (AID 743081);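 further: compound given together with 17beta-estradiol as the ER stimulus; series mostly up to about 70 µM; nearly all actives have a fitted effect of over 45% in size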
Aromatase (Homo sapiens) = Aromatase (Homo sapiens) (UniProt P11511); assay: qHTS assay to identify aromatase inhibitors (AID 743083); further: series mostly up to about 70 µM; nearly all actives have a fitted effect of over 55% in size
[24] = qHTS assay to identify aromatase inhibitors - cell viability counter screen (AID 743084)
[25] = biological target: Aryl hydrocarbon receptor (Homo sapiens) (UniProt P35869); assay: qHTS assay to identify small molecule that activate the aryl hydrocarbon receptor (AhR) signaling pathway (AID 743085);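 further: HG2L7.5c1 human HepG2 liver cells with stably integrated DRE-driven firefly reporter; series mostly up to about 70 µM; nearly all actives have a fitted effect of over 15% in size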
Outline: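 HepG2 cells stably carrying a 20-DRE firefly luciferase reporter (HG2L7.5c1) treated with compound for 24 hr at 37C. Luciferase read by ONE-Glo luminescence, with CellTiter-Fluor viability read first.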

[26] = qHTS assay to identify small molecule that activate the aryl hydrocarbon receptor (AhR) signaling pathway - cell viability counter screen (AID 743086)
Outline: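 HepG2-AhR-luc (HG2L7.5c1) cells, 4000/well, were preincubated 5 h at 37C, exposed to compound in qHTS format for 24 hr at 37C, then given CellTiter-Fluor for 30 min; viability was read as fluorescence in the reporter wells.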

[27] = biological target: Peroxisome proliferator-activated receptor gamma (Homo sapiens) (UniProt P37231); assay: qHTS assay to identify small molecule agonists of the peroxisome proliferator-activated receptor gamma (PPARg) signaling pathway (AID 743094; active means well fitted activation curve with a large enough effect in the signal ratio in the repeat runs, not every such curve was filed as active; the % refers to the signal ratio)
Outline: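 HEK293H PPARg-bla cells, 5 h settle at 37C/5% CO2; compound (DMSO) 17 h, 37C; B/G FRET substrate 1 h RT; fluorescence intensity read-out. qHTS format.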

[28] = qHTS assay to test for compound auto fluorescence at 590 nm (red) in HepG2 cells (AID 720674)
Outline: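 Intrinsic compound fluorescence in the red window (Ex/Em 540/590 nm) is measured in attached HepG2 cells exposed for 1 hr, DMSO vehicle as baseline, benchmarked to Rose Bengal sodium.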

[29] = qHTS assay to test for compound auto fluorescence at 535 nm (green) in HepG2 cells (AID 720675)
[30] = qHTS assay to test for compound auto fluorescence at 460 nm (blue) in HEK293 cells (AID 720678)
Outline: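 Auto fluorescence in the blue band was quantified as triamterene equivalency. HEK293 cells were seeded at 2,000/well, dosed after a 4-5 hr attachment, and kept overnight at 37C before the 405/460 nm reading.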

[31] = qHTS assay to test for compound auto fluorescence at 590 nm (red) in HEK293 cells (AID 720679)
Outline: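 Autofluorescence equivalency to Rose Bengal sodium, 540/590nm, in HEK293 cells exposed overnight to 23 nL compound per well.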

[32] = qHTS assay to test for compound auto fluorescence at 535 nm (green) in HEK293 cells (AID 720680)
[33] = qHTS assay to test for compound auto fluorescence at 460 nm (blue) in HEK293 cell free culture (AID 720681)
Outline: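 Test compounds were pinned into cell-free culture medium (DMEM with 10% FBS) and fluorescence was read directly at Ex/Em 405/460 nm. Signals were expressed as fluorescence equivalents of triamterene, with DMSO vehicle as control.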

[34] = qHTS assay to test for compound auto fluorescence at 535 nm (green) in HEK293 cell free culture (AID 720682)
Outline: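 Green-label autofluorescence (485 nm excitation, 535 nm emission) measured on compound added to cell-free culture medium (DMEM, 10% FBS). Output is expressed relative to fluorescein.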

[35] = qHTS assay to test for compound auto fluorescence at 590 nm (red) in HepG2 cell free culture (AID 720684)
Outline: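 Readout: intrinsic compound fluorescence at 590 nm emission after 540 nm excitation, scaled to Rose Bengal sodium. Matrix was cell-free MEM with 10% FBS; DMSO vehicle wells served as control.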

[36] = qHTS assay to test for compound auto fluorescence at 460 nm (blue) in HepG2 cell free culture (AID 720685)
Outline: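 Cell-free plates of MEM plus 10% FBS received 23 nL compound or DMSO vehicle; blue-channel (405/460 nm) intensity scored against triamterene as reference fluorophore.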

[37] = qHTS assay to test for compound auto fluorescence at 535 nm (green) in HepG2 cell free culture (AID 720686)
[38] = qHTS assay to test for compound auto fluorescence at 460 nm (blue) in HepG2 cells (AID 720687)
Outline: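 Cells (2,000/well in MEM with 10% FBS) attached overnight at 37 C, then were exposed to compound or DMSO for 1 hr at 37 C, 5% CO2. Fluorescence read at Ex/Em 405/460 nm, expressed as triamterene-equivalent signal.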

[39] = biological target: Acetylcholinesterase (Homo sapiens) (UniProt P22303); assay: Acetylcholinesterase (AChE) small molecule antagonists: fluorescence cell-based qHTS assay (AID 1347398; calls by dose curve; further: potency means the concentration at half of the fitted maximal effect; nearly all actives have a fitted effect of over 50% in size); conditions: Potency: AChE activity; outcome: AChE activity
Outline: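 Cellular AChE inhibition: SH-SY5Y cells treated with test chemical for 30 min at 37 C, then acetylthiocholine hydrolysis followed over 40 min at room temperature via thiocholine-reactive Thiolite Green fluorescence (490/520 nm).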

[40] = biological target: Acetylcholinesterase (Homo sapiens) (UniProt P22303); assay: Acetylcholinesterase (AChE) small molecule antagonists: enzyme-based qHTS assay with human liver microsomes (AID 1347399; calls by dose curve; further: nearly all actives have a fitted effect of over 60% in size); conditions: Potency: qHTS inhibition; outcome: qHTS inhibition
Outline: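 Recombinant human AChE (50 mU/mL in the enzyme mix) and human liver microsomes (0.25 mg/mL final) were preincubated with compound and NADPH (0.25 mg/mL final) for 30 min at 37 C. Acetylthiocholine/DTNB was then added; thiocholine was read colorimetrically after 10 min at room temperature.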

Measured: Potency

Estrogen receptor (Homo sapiens), sequence (P03372 whole entry, looked up): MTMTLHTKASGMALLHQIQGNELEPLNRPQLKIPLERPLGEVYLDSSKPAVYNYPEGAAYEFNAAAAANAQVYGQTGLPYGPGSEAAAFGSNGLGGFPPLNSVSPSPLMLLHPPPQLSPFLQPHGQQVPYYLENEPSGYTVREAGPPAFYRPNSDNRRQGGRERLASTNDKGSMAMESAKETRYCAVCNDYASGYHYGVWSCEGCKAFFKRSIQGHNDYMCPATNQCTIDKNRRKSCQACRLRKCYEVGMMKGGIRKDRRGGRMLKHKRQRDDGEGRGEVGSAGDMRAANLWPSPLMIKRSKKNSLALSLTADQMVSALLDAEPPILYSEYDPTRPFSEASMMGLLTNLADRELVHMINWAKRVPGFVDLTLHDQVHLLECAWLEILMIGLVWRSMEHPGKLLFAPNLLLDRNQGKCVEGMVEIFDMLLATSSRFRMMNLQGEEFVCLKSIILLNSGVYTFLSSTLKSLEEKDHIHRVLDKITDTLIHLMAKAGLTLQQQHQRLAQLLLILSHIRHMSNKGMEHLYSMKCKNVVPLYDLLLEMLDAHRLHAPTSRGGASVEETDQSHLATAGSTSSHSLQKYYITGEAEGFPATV
Glucocorticoid receptor (Homo sapiens), sequence (P04150 whole entry, looked up): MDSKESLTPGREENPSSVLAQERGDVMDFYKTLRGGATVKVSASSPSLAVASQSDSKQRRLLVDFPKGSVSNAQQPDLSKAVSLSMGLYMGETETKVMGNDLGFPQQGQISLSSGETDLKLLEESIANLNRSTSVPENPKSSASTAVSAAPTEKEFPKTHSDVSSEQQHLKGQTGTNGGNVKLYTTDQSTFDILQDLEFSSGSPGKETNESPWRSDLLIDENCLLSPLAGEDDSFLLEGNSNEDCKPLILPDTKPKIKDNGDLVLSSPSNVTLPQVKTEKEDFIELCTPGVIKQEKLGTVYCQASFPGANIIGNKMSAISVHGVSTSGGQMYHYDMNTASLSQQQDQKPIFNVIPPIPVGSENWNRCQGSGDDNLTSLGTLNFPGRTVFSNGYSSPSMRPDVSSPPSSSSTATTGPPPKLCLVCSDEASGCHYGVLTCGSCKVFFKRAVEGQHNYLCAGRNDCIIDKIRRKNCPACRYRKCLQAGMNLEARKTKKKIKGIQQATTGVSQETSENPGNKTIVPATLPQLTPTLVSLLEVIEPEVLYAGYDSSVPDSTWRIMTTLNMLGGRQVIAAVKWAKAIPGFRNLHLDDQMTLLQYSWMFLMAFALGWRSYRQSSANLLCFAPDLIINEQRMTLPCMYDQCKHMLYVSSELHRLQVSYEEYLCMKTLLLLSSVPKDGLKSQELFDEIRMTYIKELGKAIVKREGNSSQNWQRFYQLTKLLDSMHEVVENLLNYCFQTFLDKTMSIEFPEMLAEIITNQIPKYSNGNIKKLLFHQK
Acetylcholinesterase (Homo sapiens), sequence (P22303 whole entry, looked up): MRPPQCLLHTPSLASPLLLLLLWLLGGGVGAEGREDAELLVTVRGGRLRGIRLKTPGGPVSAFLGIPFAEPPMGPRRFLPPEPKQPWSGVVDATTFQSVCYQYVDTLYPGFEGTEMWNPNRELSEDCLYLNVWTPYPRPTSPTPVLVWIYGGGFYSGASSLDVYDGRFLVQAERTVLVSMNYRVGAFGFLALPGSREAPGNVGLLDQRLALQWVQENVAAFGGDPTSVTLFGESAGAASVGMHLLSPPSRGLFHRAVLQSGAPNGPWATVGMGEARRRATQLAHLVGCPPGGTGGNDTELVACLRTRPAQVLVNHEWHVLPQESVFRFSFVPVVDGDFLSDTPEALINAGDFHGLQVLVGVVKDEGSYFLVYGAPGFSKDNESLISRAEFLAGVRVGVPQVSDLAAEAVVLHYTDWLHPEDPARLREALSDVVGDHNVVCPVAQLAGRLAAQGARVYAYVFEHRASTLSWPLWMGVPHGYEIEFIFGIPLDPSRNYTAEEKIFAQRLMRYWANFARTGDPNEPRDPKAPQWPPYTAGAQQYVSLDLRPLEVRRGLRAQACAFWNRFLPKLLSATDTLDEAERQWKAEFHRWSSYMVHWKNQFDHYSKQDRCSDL
Androgen receptor (Homo sapiens), sequence (P10275 whole entry, looked up): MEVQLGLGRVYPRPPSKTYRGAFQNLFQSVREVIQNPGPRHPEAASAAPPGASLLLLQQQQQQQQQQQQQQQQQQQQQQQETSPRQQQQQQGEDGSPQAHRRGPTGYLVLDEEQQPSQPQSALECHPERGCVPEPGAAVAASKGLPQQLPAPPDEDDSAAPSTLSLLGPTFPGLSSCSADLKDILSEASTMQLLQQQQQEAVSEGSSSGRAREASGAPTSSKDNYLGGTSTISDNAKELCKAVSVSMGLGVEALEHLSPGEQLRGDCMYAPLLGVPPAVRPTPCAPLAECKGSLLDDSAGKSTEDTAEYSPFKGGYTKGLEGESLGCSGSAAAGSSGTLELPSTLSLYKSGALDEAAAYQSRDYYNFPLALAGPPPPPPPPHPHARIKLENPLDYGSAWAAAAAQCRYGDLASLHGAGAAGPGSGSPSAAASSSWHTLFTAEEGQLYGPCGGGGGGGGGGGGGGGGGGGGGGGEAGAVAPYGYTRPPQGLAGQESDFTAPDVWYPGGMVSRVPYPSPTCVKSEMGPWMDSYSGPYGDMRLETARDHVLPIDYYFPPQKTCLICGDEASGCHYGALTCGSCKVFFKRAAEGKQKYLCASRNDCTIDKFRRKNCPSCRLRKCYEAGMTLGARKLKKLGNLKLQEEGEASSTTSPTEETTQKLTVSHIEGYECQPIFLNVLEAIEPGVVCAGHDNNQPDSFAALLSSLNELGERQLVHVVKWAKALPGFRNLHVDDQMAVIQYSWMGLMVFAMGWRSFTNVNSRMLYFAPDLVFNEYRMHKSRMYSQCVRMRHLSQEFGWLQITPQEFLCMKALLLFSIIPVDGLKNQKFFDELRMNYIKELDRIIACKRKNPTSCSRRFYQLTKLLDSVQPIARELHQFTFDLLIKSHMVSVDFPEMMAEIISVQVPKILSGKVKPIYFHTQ
Aryl hydrocarbon receptor (Homo sapiens), sequence (P35869 whole entry, looked up): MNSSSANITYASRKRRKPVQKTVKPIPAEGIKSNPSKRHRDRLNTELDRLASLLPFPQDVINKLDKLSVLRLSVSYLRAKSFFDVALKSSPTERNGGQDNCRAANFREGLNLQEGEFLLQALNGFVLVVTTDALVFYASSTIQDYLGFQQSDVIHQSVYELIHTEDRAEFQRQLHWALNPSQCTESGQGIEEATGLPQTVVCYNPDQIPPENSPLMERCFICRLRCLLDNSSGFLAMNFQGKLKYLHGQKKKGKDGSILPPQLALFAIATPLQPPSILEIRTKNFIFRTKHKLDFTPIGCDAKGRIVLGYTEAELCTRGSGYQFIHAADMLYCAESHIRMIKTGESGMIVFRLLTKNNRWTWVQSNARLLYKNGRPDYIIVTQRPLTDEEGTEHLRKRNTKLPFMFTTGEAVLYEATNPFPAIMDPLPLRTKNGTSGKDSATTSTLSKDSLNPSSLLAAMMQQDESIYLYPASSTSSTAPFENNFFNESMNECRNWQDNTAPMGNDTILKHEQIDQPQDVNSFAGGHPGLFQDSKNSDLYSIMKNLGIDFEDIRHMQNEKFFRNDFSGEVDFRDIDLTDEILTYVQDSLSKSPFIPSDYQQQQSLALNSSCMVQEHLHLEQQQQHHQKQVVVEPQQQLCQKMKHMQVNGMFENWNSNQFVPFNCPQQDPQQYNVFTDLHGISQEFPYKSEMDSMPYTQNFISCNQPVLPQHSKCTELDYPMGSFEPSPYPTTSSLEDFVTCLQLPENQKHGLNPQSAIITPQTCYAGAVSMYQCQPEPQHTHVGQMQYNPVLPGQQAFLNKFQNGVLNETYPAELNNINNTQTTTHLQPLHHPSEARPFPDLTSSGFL
Aromatase (Homo sapiens), sequence (P11511 whole entry, looked up): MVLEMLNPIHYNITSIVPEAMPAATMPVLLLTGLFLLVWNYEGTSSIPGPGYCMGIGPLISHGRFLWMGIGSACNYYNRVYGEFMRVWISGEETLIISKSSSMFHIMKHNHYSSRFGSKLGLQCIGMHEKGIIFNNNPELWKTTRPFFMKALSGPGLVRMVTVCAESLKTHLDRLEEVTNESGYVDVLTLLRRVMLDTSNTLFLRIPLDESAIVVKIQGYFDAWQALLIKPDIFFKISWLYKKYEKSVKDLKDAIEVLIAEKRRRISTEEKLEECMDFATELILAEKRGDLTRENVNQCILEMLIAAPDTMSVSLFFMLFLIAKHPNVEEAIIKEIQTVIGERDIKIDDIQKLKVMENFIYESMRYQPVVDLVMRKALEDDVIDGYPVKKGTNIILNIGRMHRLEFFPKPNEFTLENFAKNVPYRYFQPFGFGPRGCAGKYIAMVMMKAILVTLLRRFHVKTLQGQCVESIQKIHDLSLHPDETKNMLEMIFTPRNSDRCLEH
Peroxisome proliferator-activated receptor gamma (Homo sapiens), sequence (P37231 whole entry, looked up): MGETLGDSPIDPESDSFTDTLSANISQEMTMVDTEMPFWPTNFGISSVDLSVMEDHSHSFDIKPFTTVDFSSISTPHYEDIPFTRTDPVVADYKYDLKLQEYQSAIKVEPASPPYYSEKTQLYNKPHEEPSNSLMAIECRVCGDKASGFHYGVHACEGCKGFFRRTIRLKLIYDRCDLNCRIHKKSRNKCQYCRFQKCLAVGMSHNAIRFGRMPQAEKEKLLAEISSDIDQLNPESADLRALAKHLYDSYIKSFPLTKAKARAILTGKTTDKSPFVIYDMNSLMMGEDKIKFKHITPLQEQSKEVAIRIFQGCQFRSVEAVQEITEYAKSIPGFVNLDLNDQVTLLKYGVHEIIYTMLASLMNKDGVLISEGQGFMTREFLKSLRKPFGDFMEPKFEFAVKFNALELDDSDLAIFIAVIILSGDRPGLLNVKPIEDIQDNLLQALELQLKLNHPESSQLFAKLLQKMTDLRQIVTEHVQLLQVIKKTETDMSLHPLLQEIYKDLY

CNC(C)[C@@H]1CC[C@@H](N)[C@@H](O[C@H]2[C@H](O)[C@@H](O[C@H]3OC[C@](C)(O)[C@H](NC)[C@H]3O)[C@H](N)C[C@@H]2N)O1 (stereo not given in full)
not listed: [28] | [29] | [30] | [31] | [32] | [33] | [34] | [35] | [36] | [37] | [38] | [39] | [40]
inactive: all other assays above

CC[C@@H](O)C(C[C@@H](C)N(C)C)(c1ccccc1)c1ccccc1
active: [10] 55.1 µM
not listed: [1] | [4] | [6] | [11] | [12] | [14] | [15] | [17] | [19] | [21] | [27] | [39] | [40]
inactive: all other assays above

Cc1cc(O)ccc1O
active: [39] 71.8 µM
inactive: [40]

COc1cc(C(=O)NCc2ccc(OCCN(C)C)cc2)cc(OC)c1OC
inactive: [40]

C[C@@H]1O[C@@H]1P(=O)(O)O
inactive: [25]
